# Data published in PubChem BioAssay (NCI).
# Compounds without any hit were thinned out: in the full panel of roughly 79,000, 15% have a hit. A number with no mark means an inactive call. The source made the active and inactive calls. Cut-off read from the data, not from the text of the source: active = growth inhibition above about 70%; inactive = the rest.
# Legend:
# [1] = NCI Yeast Anticancer Drug Screen. Data for the rad50 strain (AID 155);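 note: 0% = growth of vehicle-only cultures of the same strain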; details: S. cerevisiae rad50 strain growth inhibition; at 50.0 µM; active compounds read high
# Method in brief: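 Yeast carrying a defined DNA repair defect were exposed to test compounds, and growth was compared with vehicle-treated controls to give percent inhibition.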
# [2] = NCI Yeast Anticancer Drug Screen. Data for the mec2-1 strain (AID 157); details: S. cerevisiae mec2-1 strain, at 50.0 µM, active compounds read high
# Method in brief: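 Mutant yeast (mec2-1) grown with compound; growth inhibition relative to vehicle control reported.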
# [3] = NCI Yeast Anticancer Drug Screen. Data for the sgs1 mgt1 strain (AID 161);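 note: 0% = growth of cultures given vehicle only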; details: S. cerevisiae sgs1 mgt1 strain, at 50.0 µM, active compounds read high
# Method in brief: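 This yeast growth screen uses a strain with defined DNA-repair lesions; compound-treated growth is compared with vehicle-treated growth.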
# [4] = NCI Yeast Anticancer Drug Screen. Data for the cln2 rad14 strain (AID 165);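 note: 0% = growth equal to vehicle treated cultures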; details: S. cerevisiae cln2 rad14 strain, at 50.0 µM, active compounds read high
# Method in brief: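 Readout is yeast growth inhibition versus vehicle-treated controls, using a strain with cln2 and rad14 alterations exposed to compound.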
# [5] = NCI Yeast Anticancer Drug Screen. Data for the bub3 strain (AID 167); details: S. cerevisiae bub3 mutant strain, at 50.0 µM, active compounds read high
# Method in brief: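 Compounds were applied to a genetically altered yeast strain carrying a cell-cycle control defect. Growth inhibition was scored against vehicle-treated controls.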
# [6] = NCI Yeast Anticancer Drug Screen. Data for the mlh1 rad18 strain (AID 175); details: S. cerevisiae mlh1 rad18 strain growth inhibition; at 50.0 µM; active compounds read high
# Method in brief: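 Genetically defined yeast (DNA repair-deficient) exposed to compounds; growth inhibition determined relative to vehicle.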
Structure (SMILES),growth inhibition [1],growth inhibition [2],growth inhibition [3],growth inhibition [4] [%],growth inhibition [5],growth inhibition [6]
COc1ccc(CN)cc1,-0.7%,-9.6%,-15.2%,2.75,6.85%,-2.6%
CN(C)C(=Nc1ccccc1)N(C)N,-1.2%,5.7%,-12.9%,0.75,1.9%,0.95%
N#CC1(Nc2ccc(-c3ccc(NC4(C#N)CCCC4)cc3)cc2)CCCC1,40.8%,-16.4%,-36.5%,-40.9,-2.55%,21.1%
CN(C)c1ccc(/C=C/c2ccnc3ccc(Br)cc23)cc1,26.9%,14.9%,27.4%,14.9,8.1%,9.35%
Cc1c(I)sc(I)c1I,39.6%,1.75%,30.9%,12.9,4.1%,12.6%
Nc1ccccc1Nc1ccncc1,-3%,11.2%,-1.7%,-26.9,-23.8%,-5.7%
Oc1[nH]c2ccccc2c1N=Nc1nc(-c2ccccc2)cs1,-40.6%,-52%,-46%,-0.9,-30.4%,-18.8%
CCC(O)C(C)CO (stereo unspecified),11.8%,5.05%,19.3%,-72.8,7.8%,-46.9%
CCOC(=O)CCC[Si](CC)(CC)CC,13.9%,12.3%,1.5%,-22.1,-15%,5.9%
[N-]=[N+]=NC(c1ccccc1)S(=O)c1ccccc1 (stereo unspecified),98.1% (active),98.5% (active),95.8% (active),48,96.3% (active),91% (active)
CCCCNc1ccc2c(C)c(Cc3ccccc3)c(=O)oc2c1,9.3%,-7.5%,20.3%,2.35,4.65%,-11%
CC(C)(C)CC(C(=O)O)[Si](C)(C)C (stereo unspecified),-4.55%,7.1%,-1.65%,-1.25,2.9%,-9.7%
c1ccc(B2OC(c3ccccc3)=C(c3ccccc3)O2)cc1,1.45%,-0.25%,17.9%,11.8,-0.45%,13.3%
OC12c3ccccc3C1CCCCCC21OCCCO1 (stereo unspecified),-9.4%,-27.8%,-31.8%,-17.4,-8.4%,-19.9%
O=C(O)c1cnc(Cl)c(Br)c1,-12.1%,-3.35%,6.7%,-17.9,-27.1%,2.5%
N#CC(C#N)=C(C#N)Nc1ccc(F)cc1,1%,-10.4%,-16.6%,-6.5,-13.4%,-0.4%
C#CCC(O)c1ccc(OC)c(OCc2ccccc2)c1 (stereo unspecified),-6.05%,-17.9%,18.6%,4.4,4.45%,-1.4%
Cn1c(=O)c2c(n(C)c1=O)[n+]([O-])c([N+]1([O-])CCOCC1)n2C,-3.85%,-6.3%,-0.6%,-24.9,-4.15%,3.2%

Structure (SMILES),growth inhibition [1],growth inhibition [2],growth inhibition [3],growth inhibition [4] [%],growth inhibition [5],growth inhibition [6]
O=[N+]([O-])c1ccc(/C(=N/Nc2ccccc2)c2ccc(Cl)cc2)cc1,13.2%,2.1%,1.65%,-14.1,9.8%,4.1%
Cc1cccc2c1C(=O)C1(Cc3ccccc3C1=O)C2 (stereo unspecified),-13.4%,-6.95%,-15.1%,-5.15,2.4%,-3.2%
O=C(O)c1ccccc1C(=O)Nc1ccc2ccccc2c1,15.9%,-4.6%,5%,2.6,7.55%,18.9%
O=C(OCC1OC(Br)CC(OC(=O)c2ccc([N+](=O)[O-])cc2)C1OC(=O)c1ccc([N+](=O)[O-])cc1)c1ccc([N+](=O)[O-])cc1 (stereo unspecified),6.9%,9.95%,18.1%,-22.4,-8.95%,35.5%
CCc1cc(C(C)(C)C)cc(C(C)(C)C)c1O,23.6%,18.4%,-5.75%,6.05,21.4%,2.2%
Cc1cc(N)c(N=Cc2ccccc2[N+](=O)[O-])cc1C,26.2%,11.5%,39.8%,-58.8,24.8%,20.9%
Cc1c(N=Nc2cccc(Cl)c2Cl)c(-c2ccccc2)nn1C(=S)S,53.8%,42.6%,55.9%,35.6,24.6%,28.2%
C/C(CC(=O)N(C(C)C)C(C)C)=N\NC(=O)c1ccncc1,-3.45%,-12.3%,-18.9%,18.7,-10.7%,13.8%
Cc1ccn2nnnc2c1,-8.45%,-11.2%,-1.2%,1,3.45%,-17.6%
CCOC(NCc1ccc(OC)c(OC)c1)OCC,3.6%,-11.8%,6.45%,3.55,17.1%,11.3%
CCc1ccc(NC(=O)C(c2ccccc2)c2ccccc2)cc1,8.6%,13.3%,2.35%,11.8,20.6%,-9.1%
Cc1nn(C(=O)Cc2ccccc2)c2c1C(c1ccc([N+](=O)[O-])cc1)SC(N)=N2 (stereo unspecified),11.4%,9.9%,22.4%,15.8,8.15%,9.75%
CCCCC1CCC(C(=O)O)=NC1 (stereo unspecified),5.65%,6.7%,25.1%,-9.95,-0.45%,-11.4%
O=[N+]([O-])c1ccc(-c2cc[cH-]c2)cc1.[Fe+2].c1cc[cH-]c1,-4.4%,14.2%,13.8%,3.4,17.8%,-0.75%
CNC(=O)c1cc(OC)ccc1O,-25.9%,-9.7%,-4.3%,-32.3,-3.6%,12.4%
COc1ccc(NC(=O)CC(O)c2cccc(N)c2)cc1 (stereo unspecified),22.3%,-26.4%,26.3%,7.1,25.1%,12.5%
O=[N+]([O-])C(C=C(n1nnc2ccccc21)n1nnc2ccccc21)=C(n1nnc2ccccc21)n1nnc2ccccc21,-20.1%,-2.75%,16.7%,4.2,-6.45%,5.35%
S=c1cc(S)nc[nH]1,29%,8.3%,11.9%,20.9,23.9%,9.45%
